Measurements published in PubChem BioAssay AID1508600 (Functional Genomics Laboratory (NCATS/FGL), 2020).
Hit rate of the full screen: of about 53,000 sequences, about 3,700 (7%) were called active. This excerpt belongs to a sample that is enriched for actives. Values without a mark were called inactive.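 How the source made its calls: active means gene knockdowns whose robust z-score for IL-1 alpha signal is at least 2 or at most -2, so actives lie on both sides; inactive means the rest.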

Assay: Components of the Cytosolic LPS Sensing Pathway: Gene Identification via Genome-wide siRNA Screen;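 further: robust z of the log signal after scaling to non-targeting control siRNA wells of the plate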
Details: RAW264.7 macrophages, IL-1a HTRF, actives lie on both sides, screened at 100 nM (by protocol), cells primed 5 h with Pam3CSK4 first
Summary of the method: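 Cells (RAW264.7, 1×10^4 per well) were transfected with siRNA at 100 nM and cultured 48h at 37 degrees C. Pam3CSK4 was added for 5 hours; LipidA transfection followed for 24 hour. IL-1a was then measured by HTRF.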

| Sequence | z-score |
| --- | --- |
| GGAUGAGCAAGAAAUCCCUTT against Ccdc137 | -0.873 |
| GCCGUUACUGAGCUGAAAUTT against Allc | -0.866 |
| GGAGACUUAGAAAAAGACUTT against Olfr1426 | 1.17 |
| GGCAUCUUAUUUCUUGUUATT against Tbkbp1 | -0.56 |
| GGCAGUUAUUUCUAUCUUATT against 1700018F24Rik | 0.683 |
| AUGUCAGCGGCCCUAGAUGTT against Adam34l | -2.09 (active) |
| GGAAGUAAAGCUCUACAAGTT against Vps28 | 0.236 |
| GGAAGACAAUCGCUGCGUGTT against Tet3 | 0.927 |
| GGGAUAAUGCAUGUGAAAATT against Pdk3 | -0.292 |
| GGAAAGAGUCAUGGAAAUATT against Supt16 | 0.55 |
| CCUGCAUGCCUAUGUGCGUTT against Ace | 2.89 (active) |
| GCCCUCCUUAUAGCUUAAUTT against Asic3 | -2.2 (active) |
| AUUCGGGAAAAUUUUAGACTT against Rbfox3 | -0.171 |
| GGCAUUCAAACCUCUCGUGTT against Dcn | -0.921 |
| GCUUACUUUGGAACACAAATT against Tex18 | 1.22 |
| GCUAUUGAGAAACCACUUATT against Rasef | -0.276 |
| GGUAAUCUCCAAAAAACCATT against Lilra6 | -0.863 |
| GCUGUGUGCCACUUUAUGUTT against Ebna1bp2 | 0.583 |
| CCUAGUGUGUGCUUUUCGGTT against Akr7a5 | -0.502 |
| GCUAACACAACGAGAGAAGTT against Ushbp1 | -2.39 (active) |
| GCCUGAUCGAUACGUGAUCTT against Naaladl1 | 3.35 (active) |
| CCUACAGCAACCAUAAGGATT against Plch2 | -1.6 |
| CCGACAUCCUUGAUACGUUTT against Vps35l | -2.12 (active) |

| Sequence | z-score |
| --- | --- |
| GGUGAUUGGUGUAAAAUCUTT against Gdi2 | -1.15 |
| GGUUUCCUUUUUGUUCAUUTT against Dlg3 | 0.566 |
| GGCCUAUCUGACCUACACCTT against Wnt8a | -0.271 |
| GCCUAAGAUCUGGACCUAATT against Timm44 | -0.35 |
| UUGUGAUUCCAAUUUCCCUTT against Olfr1330 | -0.32 |
| GGCAACUGGAGAUGUGUGUTT against Lpgat1 | -0.361 |
| GCUCGGCUUUAGAGACCUATT against Cox19 | 0.379 |
| GCUGUUAUAACCUUGUUACTT against Rspry1 | 1.19 |
| GGCAUUCAAAAGGUAAAAUTT against Grid2 | -0.515 |
| GGGCUCUUGUGUUAAGGCATT against Krt27 | -0.119 |
| GACGCAAGCAGCAUUUUAUTT against R3hdm4 | -0.207 |
| GGAGAUGAGGAAGCUCUUCTT against Usp4 | -0.747 |
| GGAUGAGAGAAAGUUACCCTT against Tspo2 | -2.78 (active) |
| GGAAGGAGAAGAAAACAUATT against Gtf3c6 | -2.13 (active) |
| GCGGUUAUCUGCAUAUAGATT against Ahctf1 | -2.47 (active) |
| GGUCUUUCCGGCAGUUCUUTT against Rxrg | -2.27 (active) |
| GCCAUAACCUACAUUGUCATT against Loxhd1 | -2.86 (active) |
| GGAUGAUCACAAAGGUAUATT against 4632404H12Rik | 0.0665 |
| CCAAUGCAAUGUUAGCUUUTT against Tas1r3 | 0.898 |
| CCAAAACCUCAUGCUGAAATT against Zfp758 | 0.396 |
| GGCAGAAAUCCAUCAGAGATT against Rtkn2 | -0.349 |
| GGAGCUCUUGGAUAUAAAATT against Eif4enif1 | 0.223 |
| GCUGUGGAGAAGUGCUACUTT against Lce1b | -0.907 |

| Sequence | z-score |
| --- | --- |
| GGACACUCAAUGAAAUCUATT against Foxp3 | 1.21 |
| CCUAAAUUUCCAACAGUCCTT against Tmem81 | 2.05 (active) |
| GGACUGAACCGUUUUAAAGTT against Fmo3 | -0.317 |
| GGAGUAAACCUACUGCUCATT against Esam | 2.14 (active) |
| GCCUUCUGAUAACCUACUATT against Mefv | -1.87 |
| GCUGUCAGACUAAAGAUAUTT against Mmd | -0.733 |
| CCAGUGGAAAUAACUUGUGTT against Fam53a | 1.58 |
| CCACCCUUCUUCUAUCGAATT against Ybx2 | -1.11 |
| GGUCUUCAAUUUCUUCAAATT against 4930430F08Rik | 0.928 |
| GGAGAGUACAGACACUGAGTT against Masp2 | -0.22 |
| GGCUGAUUAGAAUACCUCCTT against Adra2b | 0.352 |
| GGGAUAUUCAAAAUACUAGTT against Hells | 0.653 |
| GGAUCUGAAGACAUGGAGATT against H2-M1 | 0.659 |
| GUCCCAGUACUUCUUGUUUTT against Vmn1r27 | 0.675 |
| GCUACAGGUCAAUGUCGUGTT against Tcte2 | -1.61 |
| GCCAAAUCAUGGGUCUGGUTT against Npas3 | 0.969 |
| GGCAAUAACAUUCGGUAUUTT against Snrpd1 | -2.29 (active) |
| GGCUUUAAUCCUAACCCUATT against Zfp3 | -0.658 |
| CCUGAAGAGGAUGAUAUGGTT against Fam221a | 0.144 |
| CCUGCUAAGAGAGUACUAUTT against Pglyrp2 | 1.51 |
| GGCAACAGACAAACAGCCGTT against Ugcg | -1.54 |
| GGUACCUAUGCCAGUUUUGTT against Aqp12 | 2.89 (active) |
| CGUGGAAAAGCUAUGUGCGTT against Lif | -0.188 |
